For assay [1], the target named is Thioredoxin reductase 1, cytoplasmic (Rattus norvegicus) (UniProt O89049). The assay can be described thus: qHTS Assay for Substrates of Mammalian Selenoprotein Thioredoxin Reductase 1 (TrxR1) (AID 488772).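 Also: NADPH fluorescence in the first read after selenite addition and not the 8 min delta; a drop in NADPH fluorescence below the no-compound background marks a TrxR1 substrate.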 Also: potency is read from the fitted curve at half-maximal effect. In short, it runs like this: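 Quantitative HTS in Tris-HCl buffer at pH 7.5 with EDTA and Tween-20, using rat TrxR1, 400 uM NADPH and 400 uM selenite (final). A fall in initial NADPH fluorescence relative to background marked substrate behaviour.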

Assay [2] addresses Methanococcus maripaludis chaperonin (MmCpn) (UniProt Q6LX38). Kind of assay: High-Throughput Screening for Modulators of Cytosolic Chaperonin Activity: MmCpn Primary Screen (AID 488978).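 Also: 50 nM MmCpn enzyme hydrolysing 30 µM ATP at 37 °C; 0% is about no effect.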 Put shortly:
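Steps: chaperonin 50 nM final; add compound, 5 min RT; start with ATP, 30 uM final; hold 10 min at 37C; add ADP Transcreener HTRF reagent, 5 min; read ex 320, em 590 and 665 nm.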

Assay [3] deals with D(1A) dopamine receptor (Homo sapiens) (UniProt P21728). Kind of assay: HTS Assay for Allosteric Agonists of the Human D1 Dopamine Receptor: Primary Screen for Agonists (AID 488981). Also: 0% is about no effect. Put shortly: (§1)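 Tetracycline-induced HEK293 Trex D1 cells with forced coupling to calcium, loaded with no-wash calcium dye; kinetic fluorescence read 180 s after compound addition for agonism, then a further 180 s after an EC20 dopamine challenge for potentiation.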

For assay [4] the target is unchanged. The assay can be described thus: HTS Assay for Allosteric Agonists of the Human D1 Dopamine Receptor: Primary Screen for Potentiators (AID 488982). Also: 0% is about no effect. In short, it runs like this: as §1
Assay [5] shares this target. The assay can be described thus: HTS Assay for Allosteric Agonists of the Human D1 Dopamine Receptor: Primary Screen for Antagonists (AID 488983).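 Also: calcium flux response to an EC80 dopamine challenge measured with no-wash dye; % is scaled to controls: 0 for no effect and ±100 for the full control effect; nearly all actives have a fitted effect of over 65% in size.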 In short, it runs like this: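 Screening of inducible HEK293 T-REx D1 cells: compound first, EC80 dopamine 180 s later, each phase read kinetically for calcium over 180 s.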
Assay [6] can be described thus: qHTS for Inhibitors of Cell Surface uPA Generation: Validation Assay (AID 493164).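 Also: RAW 264.7 macrophage cells exposed to compound for 18 h; 0% is about no effect.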 In short, it runs like this: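 RAW 264.7, 4000 cells/well, o/n plating; cpd 7-pt 1:5 dilution 2.45 nM–38.3 uM final; 18 h, 37 C/5% CO2; ATP-Lite, 5 s luminescence exposure.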
A general note: In qHTS, concentration-response curves come from the screen itself.

For assay [7], the target named is Peptidyl-prolyl cis-trans isomerase NIMA-interacting 1 (Homo sapiens) (UniProt Q13526). The assay can be described thus: qHTS Validation Assay to Find Inhibitors of Pin1 (AID 504536; active = well fitted inhibition curve with a large enough effect in the polarisation, with a control signal flat, not every such curve was filed as active; the % refers to the polarisation;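 also: 0% = full Pin1 enzyme wells and -100% = no-enzyme wells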). In short, it runs like this:
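Fluorescence polarization competition: compounds (titration) displace HiFluor-488-labeled Pin1-1b peptide from Pin1 (0.3 uM final) in pH 7.5 HEPES buffer with DTT, 10 min at room temperature; %Activity normalized to no-enzyme wells, curves fitted.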

Assay [8] addresses Phosphoglycerate kinase, glycosomal (Trypanosoma brucei brucei) (UniProt P07378). Kind of assay: qHTS Validation Assay to Find Inhibitors of Phosphoglycerate Kinase (AID 504547).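 Also: control wells lack PGK and mark full inhibition.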 In short, it runs like this:
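PGK activity was coupled to GAPDH (100nM final), which generates the unstable substrate 1,3-bisphosphoglycerate in-well. Reactions ran 60 minutes at room temperature in 100mM TEA pH 7.6, 5mM MgCl2, 0.01% Tween-20, then Kinase-Glo Plus luminescence was read.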

In assay [9] the target is phosphoglycerate mutase (Leishmania major) (UniProt Q4Q090). The assay can be described thus: qHTS Validation Assay to Find Inhibitors of Phosphoglycerate Mutase (AID 504548). Also: series mostly up to about 58 µM; % is scaled to controls: 0 for no effect and ±100 for the full control effect. In short, it runs like this: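 Lm PGAM at 1.25 nM final with substrate in 100 mM TEA pH 7.6, 5 mM MgCl2, 0.01% Tween-20; 45 min at room temperature. Kinase-GloPlus added, 10 min, end-point luminescence read.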

Assay [10] has as its target ATPase family AAA domain-containing protein 5 (Homo sapiens) (UniProt Q96QE3). Kind of assay: Validation screen for small molecules that inhibit ELG1-dependent DNA repair in human embryonic kidney (HEK293T) cells expressing luciferase-tagged ELG1 (AID 493107).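 Also: cells co-treated with the DNA-damaging agent 5-fluorouridine alongside compound; series mostly up to about 46 µM; % is scaled to controls: 0 for no effect and ±100 for the full control effect; inhibitors lower the ELG1-luciferase luminescence signal; nearly all actives have a fitted effect of over 70% in size.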 Put shortly: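 Quantitative HTS in HEK293T cells carrying luciferase-tagged ELG1, stimulated with 5-fluorouridine alongside compound for 16 hr. Loss of luciferase signal marks inhibition of ELG1 response.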

Assay [11] is described as follows: Nrf2 qHTS screen for inhibitors: Validation (AID 493153; active = well fitted inhibition curve with a large enough effect in the main read-out, with a control signal flat, not every such curve was filed as active). Conditions: viability change: measured here: cytotoxicity max response. Put shortly: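 Dose-response validation uses reporter A549 cells with firefly luciferase under an antioxidant response element. Compounds stay on cells 18-24 h at 37°C, and luminescence indicates Nrf2-driven transcription.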
Assay [12] deals with Flap endonuclease 1 (Homo sapiens) (UniProt P39748). Kind of assay: qHTS Validation Assay for the Inhibitors of Human Flap endonuclease 1 (FEN1) (AID 488816). Also: % is scaled to controls: 0 for no effect and ±100 for the full control effect. Put shortly: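 Human FEN1 (10 nM) preincubated 15 min at room temperature with compounds, then flap DNA substrate added at 50 nM final. Fluorescence read at 0 and 15 min; concentration-response fitted with four-parameter Hill equation.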

In assay [13] the target is M-phase phosphoprotein 8 (Homo sapiens) (UniProt Q99549). Kind of assay: qHTS Validation Assay for Inhibitors for MPP8 Chromodomain Interactions with Methylated Histone Tails (AID 488949). Also: nearly all actives have a fitted effect of over 55% in size. Also: potency is read from the fitted curve at half-maximal effect. In short, it runs like this:
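50 nM MPP8 + 50 nM b-H3K9me3 peptide, PBS pH 7.4/0.01% Tween-20, 30 min RT; + cpd 30 min RT; + AlphaScreen donor/Ni-chelate acceptor beads 10 ug/mL final, 30 min dark; luminescence read.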

The target of assay [14] is Transient receptor potential cation channel subfamily V member 1 (Homo sapiens) (UniProt Q8NER1). Kind of assay: HTS Assay for Compounds that Act as Enhancers of the Vanilloid Receptor 1 (AID 488979). Also: 0% is about no effect. Put shortly: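 TRPV1 cells loaded with Fluo-8 calcium dye; compound added and Ca2+ signal (ex 480/em 520 nm) followed 3 min, then capsaicin at EC20 added and read 2 more min to detect enhancement.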

Assay [15] addresses Thyrotropin receptor (Homo sapiens) (UniProt P16473). Kind of assay: qHTS Assay for Antagonists of the Thyroid Stimulating Hormone Receptor (AID 488980). Also: series mostly up to about 58 µM; 0% is about no effect. In short, it runs like this: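 Readout is cAMP by HTRF competition between cellular cAMP and cAMP-d2 for a cryptate-labelled antibody. Antagonism was assessed in TSHR-transfected HEK293 cells stimulated with 4 nM TSH (EC80, final) in the presence of RO 20-1724.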

Assay [16] can be described thus: Validation screen for small molecules that induce genotoxicity in human embryonic kidney (HEK293T) cells expressing luciferase-tagged ELG1 (AID 493106). Also: potency is read from the fitted curve at half-maximal effect. In short, it runs like this: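 Reporter-gene quantitative HTS in HEK293T cells carrying luciferase-tagged ELG1, whose level climbs under genotoxic stress. Compound exposure lasts 16 hr at 37 °C before luciferase detection.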

For assay [17], the target named is Galactokinase (Homo sapiens) (UniProt P51570). The assay can be described thus: qHTS Validation Assay for Inhibitors of Human Galactokinase (GALK) (AID 493189). Also: 0% is about no effect. In short, it runs like this:
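5 nM GALK / 100 uM galactose / 35 uM ATP, 20 mM HEPES pH8.0, 5 mM MgCl2, 60 mM NaCl, 1 mM DTT, 0.01% BSA (final). RT 1 h; Kinase-Glo Plus luminescence.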

A short description of assay [18]: Validation screen for small molecules that induce DNA re-replication in SW480 colon adenocarcinoma cells (AID 504364). Also: 0% is about no effect. In short, it runs like this:
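Cells are treated 48 hr with test compound, stained 40 min with Hoechst at 37 C, and scanned for nuclear fluorescence; compounds inducing re-replication increase nuclei with elevated intensity.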

Assay [19] deals with Chromobox protein homolog 1 (Homo sapiens) (UniProt P83916). The assay can be described thus: qHTS Validation Assay for Inhibitors of HP1-beta Chromodomain Interactions with Methylated Histone Tails (AID 488953). Also: nearly all actives have a fitted effect of over 50% in size. Also: potency is read from the fitted curve at half-maximal effect. Put shortly:
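Measured as loss of AlphaScreen luminescence from streptavidin donor and nickel acceptor beads (10 ug/mL final) bridging HP1-beta and biotin-H3(1-18)K9me3, each 50 nM. Compounds met the preassembled complex for 30 min at RT.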

A short description of assay [20]: Quantitative high throughput screen for delayed death inhibitors of the malarial parasite plastid, 48 hour incubation (AID 488752). Also: % is scaled to controls: 0 for no effect and ±100 for the full control effect; nearly all actives have a fitted effect of over 65% in size. In short, it runs like this:
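One parasite generation (48 h, 37 C, 5% CO2) of luciferase-reporter P. falciparum in erythrocytes is run with test compound; decreased luminescence indicates inhibited growth.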

Drawing on PubChem BioAssay (NCATS), this text covers Potency, outcome and viability change for 10 compounds.

The structures appear in SMILES notation. Values joined by “and” are separate entries in the source; they are usually repeats but may differ in a detail not shown here. Identical values can stand only once. Inconclusive results are not listed. Active and inactive are the calls of the source. Unless noted, calls follow the shape of the dose curve; as a rule, active = well fitted curve in the direction sought with a large enough effect; inconclusive = small, poorly fitted or top-dose-only effect, or another doubt; inactive = no such curve, though single readings can be large; an effect the other way counts as inactive or inconclusive.

ATPase family AAA domain-containing protein 5 (Homo sapiens), sequence (Q96QE3 whole entry, looked up, the tested form may be a part): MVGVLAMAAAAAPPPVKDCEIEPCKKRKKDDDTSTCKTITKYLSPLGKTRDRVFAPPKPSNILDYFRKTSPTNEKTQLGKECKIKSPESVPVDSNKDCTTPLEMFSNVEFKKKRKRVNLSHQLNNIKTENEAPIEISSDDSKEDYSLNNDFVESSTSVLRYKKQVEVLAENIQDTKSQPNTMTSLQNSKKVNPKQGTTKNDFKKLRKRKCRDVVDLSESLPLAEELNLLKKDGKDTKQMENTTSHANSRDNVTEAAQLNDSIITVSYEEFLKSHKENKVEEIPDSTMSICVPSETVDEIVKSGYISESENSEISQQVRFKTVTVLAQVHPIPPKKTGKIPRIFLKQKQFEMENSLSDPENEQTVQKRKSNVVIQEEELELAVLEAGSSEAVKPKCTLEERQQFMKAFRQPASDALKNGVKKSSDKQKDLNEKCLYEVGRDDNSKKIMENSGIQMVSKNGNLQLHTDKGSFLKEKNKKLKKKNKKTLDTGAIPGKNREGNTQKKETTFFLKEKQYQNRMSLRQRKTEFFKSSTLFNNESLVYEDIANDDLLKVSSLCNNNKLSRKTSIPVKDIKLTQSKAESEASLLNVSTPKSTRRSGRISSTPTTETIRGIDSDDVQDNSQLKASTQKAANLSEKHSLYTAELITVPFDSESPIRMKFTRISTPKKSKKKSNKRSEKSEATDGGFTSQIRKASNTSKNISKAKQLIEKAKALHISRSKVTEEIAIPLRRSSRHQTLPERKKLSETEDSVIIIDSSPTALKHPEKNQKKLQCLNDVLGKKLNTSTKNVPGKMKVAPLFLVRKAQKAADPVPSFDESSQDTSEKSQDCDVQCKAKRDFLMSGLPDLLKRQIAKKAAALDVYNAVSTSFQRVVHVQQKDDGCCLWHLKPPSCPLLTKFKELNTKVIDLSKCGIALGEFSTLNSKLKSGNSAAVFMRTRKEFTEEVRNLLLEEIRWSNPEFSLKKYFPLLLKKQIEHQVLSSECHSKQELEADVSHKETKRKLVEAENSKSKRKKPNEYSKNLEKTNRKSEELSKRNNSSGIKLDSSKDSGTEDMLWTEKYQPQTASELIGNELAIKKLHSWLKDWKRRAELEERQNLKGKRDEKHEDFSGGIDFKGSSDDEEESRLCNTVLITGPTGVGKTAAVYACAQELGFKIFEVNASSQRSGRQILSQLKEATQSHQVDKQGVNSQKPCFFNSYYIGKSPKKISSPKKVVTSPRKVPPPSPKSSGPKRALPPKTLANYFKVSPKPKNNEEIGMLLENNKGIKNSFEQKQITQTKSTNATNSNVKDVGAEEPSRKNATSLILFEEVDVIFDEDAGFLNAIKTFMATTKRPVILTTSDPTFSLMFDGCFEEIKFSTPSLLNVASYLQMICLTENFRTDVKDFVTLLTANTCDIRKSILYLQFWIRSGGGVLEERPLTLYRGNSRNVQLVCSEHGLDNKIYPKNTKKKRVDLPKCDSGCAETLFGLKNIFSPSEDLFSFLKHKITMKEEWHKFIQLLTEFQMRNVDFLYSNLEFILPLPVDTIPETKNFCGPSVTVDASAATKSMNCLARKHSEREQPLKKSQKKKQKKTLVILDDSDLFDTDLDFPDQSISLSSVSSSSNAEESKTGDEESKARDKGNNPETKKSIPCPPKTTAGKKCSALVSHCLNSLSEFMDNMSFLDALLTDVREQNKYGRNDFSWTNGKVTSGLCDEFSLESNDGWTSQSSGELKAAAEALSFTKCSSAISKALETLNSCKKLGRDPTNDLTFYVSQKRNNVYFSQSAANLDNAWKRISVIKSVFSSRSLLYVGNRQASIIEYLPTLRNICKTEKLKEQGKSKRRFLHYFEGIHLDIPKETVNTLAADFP
M-phase phosphoprotein 8 (Homo sapiens), sequence (Q99549 whole entry, looked up): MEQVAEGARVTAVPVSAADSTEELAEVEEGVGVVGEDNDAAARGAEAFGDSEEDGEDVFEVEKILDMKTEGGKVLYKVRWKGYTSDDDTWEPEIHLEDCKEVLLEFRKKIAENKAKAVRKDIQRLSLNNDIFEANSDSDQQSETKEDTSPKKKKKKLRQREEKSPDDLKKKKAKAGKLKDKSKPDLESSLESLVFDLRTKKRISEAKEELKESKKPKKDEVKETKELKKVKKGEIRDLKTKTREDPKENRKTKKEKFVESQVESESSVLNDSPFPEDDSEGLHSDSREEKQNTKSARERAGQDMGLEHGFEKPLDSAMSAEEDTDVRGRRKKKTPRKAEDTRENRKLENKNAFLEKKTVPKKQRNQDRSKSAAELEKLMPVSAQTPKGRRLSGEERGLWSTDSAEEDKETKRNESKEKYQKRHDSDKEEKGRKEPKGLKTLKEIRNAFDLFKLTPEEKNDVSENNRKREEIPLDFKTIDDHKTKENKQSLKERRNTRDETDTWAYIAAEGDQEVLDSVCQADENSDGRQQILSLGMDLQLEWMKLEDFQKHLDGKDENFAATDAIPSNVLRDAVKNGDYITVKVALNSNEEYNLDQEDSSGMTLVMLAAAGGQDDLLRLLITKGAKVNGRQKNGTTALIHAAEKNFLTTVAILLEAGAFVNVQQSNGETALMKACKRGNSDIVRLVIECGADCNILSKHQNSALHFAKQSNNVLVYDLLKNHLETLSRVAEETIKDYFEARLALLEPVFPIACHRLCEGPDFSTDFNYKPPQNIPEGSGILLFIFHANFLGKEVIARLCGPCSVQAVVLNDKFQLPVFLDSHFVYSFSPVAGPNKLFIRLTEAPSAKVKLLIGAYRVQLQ
Transient receptor potential cation channel subfamily V member 1 (Homo sapiens), sequence (Q8NER1 whole entry, looked up): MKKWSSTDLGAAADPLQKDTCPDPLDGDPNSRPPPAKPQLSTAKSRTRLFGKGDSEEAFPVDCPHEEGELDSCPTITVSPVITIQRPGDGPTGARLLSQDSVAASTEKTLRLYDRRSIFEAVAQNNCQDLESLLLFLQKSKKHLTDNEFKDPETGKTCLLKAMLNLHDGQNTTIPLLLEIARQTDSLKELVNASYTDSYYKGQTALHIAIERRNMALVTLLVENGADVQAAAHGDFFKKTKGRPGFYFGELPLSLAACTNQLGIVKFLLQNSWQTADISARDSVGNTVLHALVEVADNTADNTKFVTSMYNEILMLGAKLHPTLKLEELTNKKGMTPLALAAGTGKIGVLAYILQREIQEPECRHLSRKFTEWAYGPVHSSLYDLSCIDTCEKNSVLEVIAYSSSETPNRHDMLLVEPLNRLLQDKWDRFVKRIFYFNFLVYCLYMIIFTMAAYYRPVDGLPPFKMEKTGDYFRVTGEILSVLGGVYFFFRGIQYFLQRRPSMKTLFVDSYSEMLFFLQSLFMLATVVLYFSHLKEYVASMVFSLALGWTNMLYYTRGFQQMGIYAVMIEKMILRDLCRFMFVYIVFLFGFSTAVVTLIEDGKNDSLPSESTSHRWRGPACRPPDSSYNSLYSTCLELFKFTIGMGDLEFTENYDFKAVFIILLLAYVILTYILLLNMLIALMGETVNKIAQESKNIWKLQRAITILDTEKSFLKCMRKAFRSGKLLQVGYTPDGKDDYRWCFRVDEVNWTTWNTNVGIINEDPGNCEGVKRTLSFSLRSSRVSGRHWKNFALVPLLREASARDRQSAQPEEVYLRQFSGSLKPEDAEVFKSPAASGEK
phosphoglycerate mutase (Leishmania major), sequence (Q4Q090 1-553): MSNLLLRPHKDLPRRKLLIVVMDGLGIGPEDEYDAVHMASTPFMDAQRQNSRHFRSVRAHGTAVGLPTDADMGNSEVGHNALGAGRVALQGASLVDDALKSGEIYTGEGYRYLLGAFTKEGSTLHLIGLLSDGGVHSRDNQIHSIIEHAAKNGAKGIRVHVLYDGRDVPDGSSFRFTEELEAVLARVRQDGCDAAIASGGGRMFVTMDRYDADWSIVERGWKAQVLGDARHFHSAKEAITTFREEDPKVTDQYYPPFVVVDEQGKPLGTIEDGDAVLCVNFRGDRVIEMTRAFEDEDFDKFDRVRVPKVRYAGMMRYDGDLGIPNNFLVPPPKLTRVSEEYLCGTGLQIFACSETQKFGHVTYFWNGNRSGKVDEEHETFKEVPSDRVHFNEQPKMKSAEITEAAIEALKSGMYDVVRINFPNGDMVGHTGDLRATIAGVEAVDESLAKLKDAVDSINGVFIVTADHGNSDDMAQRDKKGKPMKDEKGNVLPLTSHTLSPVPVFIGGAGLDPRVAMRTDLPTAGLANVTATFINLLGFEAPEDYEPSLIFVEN
Thioredoxin reductase 1, cytoplasmic (Rattus norvegicus), sequence (O89049 whole entry, looked up): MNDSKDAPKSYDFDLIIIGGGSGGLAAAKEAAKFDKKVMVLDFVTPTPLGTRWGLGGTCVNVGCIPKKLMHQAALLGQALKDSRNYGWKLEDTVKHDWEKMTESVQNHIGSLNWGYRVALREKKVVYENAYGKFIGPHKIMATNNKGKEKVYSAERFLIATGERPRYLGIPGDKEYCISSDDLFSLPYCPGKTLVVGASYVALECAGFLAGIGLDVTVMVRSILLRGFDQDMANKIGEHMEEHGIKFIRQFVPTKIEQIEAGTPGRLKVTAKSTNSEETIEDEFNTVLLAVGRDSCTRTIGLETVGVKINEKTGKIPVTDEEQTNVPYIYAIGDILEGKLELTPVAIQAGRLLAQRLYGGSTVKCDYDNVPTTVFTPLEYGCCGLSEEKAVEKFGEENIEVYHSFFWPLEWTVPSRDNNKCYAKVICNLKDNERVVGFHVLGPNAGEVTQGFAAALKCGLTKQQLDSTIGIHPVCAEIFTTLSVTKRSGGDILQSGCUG
Phosphoglycerate kinase, glycosomal (Trypanosoma brucei brucei), sequence (P07378 whole entry, looked up): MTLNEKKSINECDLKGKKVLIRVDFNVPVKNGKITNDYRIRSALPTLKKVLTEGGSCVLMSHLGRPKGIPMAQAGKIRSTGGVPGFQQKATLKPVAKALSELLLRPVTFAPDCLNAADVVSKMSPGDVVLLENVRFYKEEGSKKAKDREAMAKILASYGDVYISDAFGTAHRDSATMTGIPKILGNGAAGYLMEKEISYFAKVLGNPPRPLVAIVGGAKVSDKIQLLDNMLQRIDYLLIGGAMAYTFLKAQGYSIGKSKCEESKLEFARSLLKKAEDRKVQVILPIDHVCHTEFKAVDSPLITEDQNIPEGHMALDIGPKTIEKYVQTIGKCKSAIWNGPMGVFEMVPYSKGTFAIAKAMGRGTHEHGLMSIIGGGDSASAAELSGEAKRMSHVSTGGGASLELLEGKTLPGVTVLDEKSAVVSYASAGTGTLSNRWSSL

As to `Clc1ccc(C(c2ccc(Cl)cc2)n2cc[n+](CC(OCc3ccc(Cl)cc3Cl)c3ccc(Cl)cc3Cl)c2)cc1` (stereo unspecified), the Potency entry in assay [1] and in [5] was “inactive” throughout. The result in assay [2], in assay [3], in assay [4], in assay [6], in [7] and in assay [8] was inactive. Further, the compound was called inactive in assay [9].

Consider `C[N+](C)(C)CC(=O)O`, for which the Potency entry in assay [1] and in assay [5] was “inactive” each time. For the same compound, the compound was called inactive in assay [2], in assay [3], in assay [4], in assay [10], in assay [11] and in assay [6]. Moreover, the result in assay [7], in assay [8] and in [9] was inactive. The viability change in assay [11] was 8.76%.

Turning to `CC1(C)CCC2=C(O1)c1ccccc1C(=O)C2=O`, the Potency in assay [1] was 18.9 µM (active). The result in [12], in assay [2], in assay [14], in [15], in [3] and in assay [4] was inactive. Further, the compound was classed as inactive in assay [6] and in assay [9]. The Potency entry in assay [13], in assay [5] and in [16] was “inactive” throughout.

`CCCCC1C(=O)N(c2ccccc2)N(c2ccccc2)C1=O`: the Potency result in assay [1], in assay [13], in assay [5] and in assay [16] was “inactive” throughout. The result in assay [12], in assay [2], in assay [14], in [15], in [3] and in assay [10] was inactive. For the same compound, the compound was classed as inactive in [11], in [6], in [17], in assay [18], in [7] and in assay [8]. In [9], the result was inactive. The viability change in assay [11] is -3.3%.

For the compound `O=c1c(-c2ccc(O)cc2)coc2cc(O)ccc12`, the Potency result in [1], in [13], in [19] and in assay [5] was “inactive” each time. Further, the compound was called inactive in assay [12], in [2], in assay [14], in [15], in assay [3] and in [4]. The result in assay [11], in assay [6], in assay [17], in assay [18], in [7] and in assay [8] was inactive. The call in [9] was inactive. In addition, the Potency in [16] was 20.6 µM (active). Moreover, in assay [11], the viability change came out at 1.29%.

For `CC(=O)O[C@]1(C(C)=O)CC[C@H]2[C@@H]3C=C(Cl)C4=CC(=O)[C@@H]5C[C@@H]5[C@]4(C)[C@H]3CC[C@@]21C`, the Potency result in [1], in [13], in assay [19], in assay [5] and in [16] was “inactive” throughout. In addition, the compound was called inactive in assay [12], in assay [2], in assay [3], in assay [10], in assay [11] and in assay [6]. Also, the call in assay [7], in assay [8] and in assay [9] was inactive. Besides, the viability change in assay [11] worked out at 2.19%.

Take `CCN1CCC[C@H]1CNC(=O)c1cc(S(N)(=O)=O)ccc1OC`: the call in assay [20], in [12], in assay [2], in [14], in [15] and in [3] was inactive. Moreover, the result in assay [4], in assay [10], in assay [11], in assay [6], in assay [17] and in [18] was inactive. For the same compound, the compound was classed as inactive in assay [7], in [8] and in [9]. For the same compound, the Potency entry in assay [1], in [13], in [19], in assay [5] and in assay [16] was “inactive” in each case. For the same compound, the viability change in assay [11] is -14.1%.

Consider `CCn1cc(C(=O)O)c(=O)c2ccc(C)nc21`, for which the Potency entry in [1], in assay [19], in assay [5] and in assay [16] was “inactive” each time. Further, the outcome in [2], in assay [3], in assay [4], in [10], in [6] and in assay [7] was inactive. Also, the outcome in [8] and in assay [9] was inactive.

For `CC/C(=C(\c1ccccc1)c1ccc(OCCN(C)C)cc1)c1ccccc1`, the Potency entry in assay [1], in assay [5] and in [16] was “inactive” in each case. Moreover, the compound was called inactive in [12], in assay [2], in assay [14], in assay [15], in assay [10] and in [11]. The outcome in [6], in [17], in [18], in assay [7], in [8] and in assay [9] was inactive. In addition, the Potency in [13] is 17.8 µM (active); in assay [19], 35.5 µM (active). Besides, in assay [11], the viability change stood at 7.91%.

Take `C[N+](C)(C)CCCCCC[N+](C)(C)C`: the compound was classed as inactive in assay [20], in assay [12], in assay [2], in assay [14], in assay [3] and in assay [4]. The compound was called inactive in [10], in assay [11], in assay [6], in assay [17], in assay [18] and in [7]. The outcome in [8] and in assay [9] was inactive. Also, the Potency result in assay [1], in [13], in assay [19], in assay [5] and in [16] was “inactive” each time. In addition, in [11], the viability change is -1.95% and 3.05%.
